# Rows were chosen to be rich in hits. Some 2.1% of all compounds tested hit in one or more screens of this group.
# ADAM17 inh: inhibits human ADAM17; recombinant ADAM17, EDANS/DABCYL FRET peptide cleavage; inhibition, % at 6.95 µM; AID 720648; 370,000 tested, 0.83% active;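 active = inhibition above the mean of compounds lying between control limits plus 3 SD, set per campaign, cut at about 8.5% in these data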;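 note: 0% = DMSO-only wells as the low control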
# PLC-gamma1 inh: blocks human PLC-gamma1 enzyme activity. AID 720700. inhibition, % at 12.2 µM. purified PLC-gamma1, fluorogenic substrate, fluorescence. 370,000 tested, 0.84% active; in the data active = inhibition above about 9.5%
# PLCb3 inh: inhibitors of human phospholipase C beta3; Purified PLC-beta3, fluorogenic substrate, fluorescence; inhibition, % at 12.2 µM; 370,000 tested, 0.18% active; AID 720704; in the data active = inhibition above about 11%;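 note: 0% = median of compound wells on plate and 100% = full blocker control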
# ADAM10 inh: inhibits human ADAM10 | O14672 | recombinant ADAM10, EDANS/DABCYL FRET peptide cleavage, 3 h | inhibition, % at 7 µM | 370,000 tested, 0.62% active | AID 720582;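 active = inhibition above a per-campaign cutoff equal to the mean of compounds falling between control-based bounds plus 3 SD, cut at about 20% in these data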;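 note: 0% = DMSO wells while the 100% control is not disclosed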
# Rce1 inh: yeast Ras-converting enzyme inhibition; Q03530; yeast membranes, quenched prenylated peptide cleavage fluorescence; calls only; 290,000 tested, 0.27% active; AID 2563;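 active = fall in fluorescence gain of 50% or more versus controls, with final raw signal at or below 3038400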;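 note: plate controls were neutral control wells for no effect and wells lacking membranes for full effect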
# Target sequence (Q03530 whole entry, looked up): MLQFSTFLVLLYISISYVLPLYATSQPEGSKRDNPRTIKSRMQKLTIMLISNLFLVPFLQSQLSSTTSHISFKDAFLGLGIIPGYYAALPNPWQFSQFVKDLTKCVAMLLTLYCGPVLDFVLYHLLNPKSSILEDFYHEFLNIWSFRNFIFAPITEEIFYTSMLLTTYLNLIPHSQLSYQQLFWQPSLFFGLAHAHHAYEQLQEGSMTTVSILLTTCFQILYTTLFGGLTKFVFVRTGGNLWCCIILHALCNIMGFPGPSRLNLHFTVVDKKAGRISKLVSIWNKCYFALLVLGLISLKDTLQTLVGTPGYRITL
# ADAM10 confirm: human ADAM10 inhibition, confirmation. shares compounds with ADAM10 inh. ADAM10 QFRET peptide cleavage, EDANS fluorescence. inhibition, % at 6.95 µM. 2,100 tested, 1% active;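 active = inhibition above about 20% chosen separately for each screening run, limit read from the data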;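 note: 0% = DMSO wells and 100% = marimastat wells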
# ADAM17 counter: counter-screen for ADAM10 exosite inhibitors: inhibitors of human ADAM17; shares compounds with ADAM10 inh; ADAM17 QFRET peptide cleavage, EDANS fluorescence; inhibition, % at 6.95 µM; 2,100 tested, 0.5% active; AID 743214;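 active = mean triplicate inhibition above the solvent-only control wells' mean plus 3 SD, cut at about 12% in these data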;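 note: 0% = DMSO wells and 100% = marimastat wells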
# ADAM10 counter: counter-screen for ADAM17 exosite inhibitors: inhibitors of human ADAM10; 2,900 tested, 47% active; AID 743256; inhibition, % at 6.95 µM; recombinant ADAM10, EDANS/DABCYL FRET peptide cleavage, 3 h; shares compounds with ADAM17 inh;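 active = mean inhibition over the triplicate runs exceeds the activity threshold set in the earlier primary screen, cut at about 20% in these data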;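 note: 0% = DMSO wells and 100% = marimastat wells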
# ADAM17 confirm: confirmation of inhibitors of human ADAM17; shares compounds with ADAM17 inh; recombinant ADAM17, EDANS/DABCYL QFRET peptide cleavage; inhibition, % at 6.95 µM; 2,900 tested, 65% active; AID 743257;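 active = mean inhibition across replicates above the hit cutoff set in the primary screen, cut at about 8.5% in these data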;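 note: 0% = DMSO wells and 100% = marimastat wells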
# * hit, by the source's call; i = inactive; / = no result shown.
SMILES,ADAM17 inh,PLC-gamma1 inh,PLCb3 inh,ADAM10 inh,Rce1 inh,ADAM10 confirm,ADAM17 counter,ADAM10 counter,ADAM17 confirm
Cc1ccc(C(=O)N(C)[C@H]2C[C@H]3c4[nH]c5c(-c6cccc(C)c6)cccc5c4CCN3C[C@H]2[C@H](C)O)cc1,-9.2,-76.5,-84.3,-38.5,/,/,/,/,/
O=C(NCCc1ccccc1Cl)[C@@H]1CCCN1C(=O)[C@H](Cc1cccnc1)NC(=O)N1CCOCC1,-6.5,4.0,3.8,-17.5,/,/,/,/,/
CC1(c2ccccc2)NC(=O)N(CC(=O)Nc2ccc(S(N)(=O)=O)cc2)C1=O (configuration not stated),-1.5,3.8,1.3,1.0,i,/,/,/,/
Cc1ccc(CNC(=O)c2nnc(CS(=O)(=O)c3ccccc3)o2)cc1,1.1,-0.3,0.8,6.0,i,/,/,/,/
Cc1ccc(NC(=O)N(Cc2cc3cc(C)cc(C)c3[nH]c2=O)CC2COCCO2)cc1 (configuration not stated),-3.3,4.3,2.0,3.5,i,/,/,/,/
O=C(Oc1cccc(/C=N/Nc2nc(Nc3ccccc3)nc(N3CCOCC3)n2)c1)c1ccco1,8.8*,3.0,4.2,21.8*,i,7.6,2.8,41.3*,23.4*
O=C(N/N=C/c1ccc(Br)o1)/C(=C/c1ccc([N+](=O)[O-])cc1)NC(=O)c1ccccc1,13.4*,-12.4,-8.6,30.6*,i,1.9,0.9,32.1*,17.4*
NNC(=O)/C(=N/Nc1ccccc1)S(=O)(=O)c1ccc(Cl)cc1,11.3*,-4.3,-13.3,21.0*,i,3.7,2.7,15.4,9.9*
CCC(=O)NC(=S)Nc1cccc(NC(=O)c2ccccc2C)c1,-0.5,2.9,3.8,11.0,i,/,/,/,/
Cc1ccc(C)c(OCCC(=O)Nc2cc(S(=O)(=O)N3CCCCC3)ccc2C)c1,-0.1,2.5,4.6,-7.9,/,/,/,/,/
OC(c1ccc(F)c(F)c1)c1nc(-c2cccc(C(F)(F)F)c2)cs1 (configuration not stated),9.4*,-3.1,-2.8,25.8*,/,4.3,1.9,18.2,13.7*
COc1ccccc1N=NNc1ccccc1OC,3.7,6.5,7.1,8.6,/,/,/,/,/
CN(c1ccccc1)S(=O)(=O)c1cccc(NC(=O)CSc2ncc(C(F)(F)F)cc2Cl)c1,10.0*,2.1,-3.9,19.8*,i,10.2,3.5,26.5*,10.3*
COc1ccc(C(=O)Nc2ccc(Cl)c(S(=O)(=O)Nc3ccccc3OC)c2)cc1,12.5*,-1.4,-1.1,20.9*,i,3.8,2.2,40.0*,22.6*
COc1ccccc1NS(=O)(=O)c1cc(NC(=O)c2cc(F)c(F)c(F)c2F)ccc1N1CCOCC1,8.8*,-5.9,-6.0,22.0*,/,10.7,3.1,43.2*,27.6*
O=C1OCCN1C(=O)[C@H]1[C@H](c2ccc([N+](=O)[O-])cc2)C(c2ccc(F)cc2)=NN1c1ccccc1,9.0*,-2.7,-7.1,21.1*,/,4.5,2.6,36.0*,17.5*
CCc1ccc(/C=c2\s/c(=C\C(=O)C(C)(C)C)[nH]c2=O)cc1,16.6*,-15.5,-11.3,32.9*,i,11.4,4.6,19.9*,17.0*
O=C(/C=C/c1ccccc1)OCC(=O)N1CCN(c2ccccc2)CC1,0.2,-1.4,0.1,-3.2,i,/,/,/,/
Cc1cc(C)cc(NC(=O)NCc2c(-c3ccccc3)noc2C)c1,1.9,2.3,-8.2,7.5,i,/,/,/,/
C=CCn1c(-c2csc3c2CCC(C)C3)n[nH]c1=S (configuration not stated),10.7*,0.7,1.3,5.7,i,/,/,18.1,13.1*
Cc1ccc(OC/C(=N\O)C(C)(C)C)c([N+](=O)[O-])c1,2.2,-2.4,0.1,9.5,i,/,/,/,/
O=C(Nc1cccc(C(F)(F)F)c1)N1CCC(c2nc(-c3ccc(F)cc3)no2)CC1,9.6*,0.9,0.4,20.9*,i,5.6,1.9,34.2*,17.0*
COc1ccc(N(CC(=O)Nc2ccc(F)cc2)S(=O)(=O)c2ccccc2[N+](=O)[O-])c(OC)c1,11.2*,9.2,2.4,24.8*,i,1.8,0.8,32.1*,14.1*
CS(=O)(=O)N(CC(=O)N1CCCC1)Cc1ccc(Cl)c(Cl)c1,0.9,1.1,-1.3,-2.5,i,/,/,/,/
O=C(O)c1cc(S(=O)(=O)Nc2ccc3cn[nH]c3c2)ccc1O,-11.9,-11.4,-18.0,-26.9,/,/,/,/,/
SMILES,ADAM17 inh,PLC-gamma1 inh,PLCb3 inh,ADAM10 inh,Rce1 inh,ADAM10 confirm,ADAM17 counter,ADAM10 counter,ADAM17 confirm
CCOC(=O)[C@@H]1[C@H]2COc3cc(OC)ccc3[C@@H]2N2C(=O)N(c3ccccc3)C(=O)[C@@]12C,-1.2,0.9,1.0,4.0,/,/,/,/,/
CN(c1ccc(C(=O)NCCSCc2ccc(Cl)cc2)cc1)S(=O)(=O)c1ccccc1,17.7*,3.4,2.4,27.5*,i,6.1,2.5,35.7*,15.5*
Cc1ccc(NS(=O)(=O)c2ccc(Cl)c(NC(=S)NC(=O)C3CCCCC3)c2)cc1Cl,13.4*,-1.5,-0.9,26.7*,i,16.3,4.5,46.2*,26.7*
CC1(C)C(=O)C=C(N2CCCCC2)c2ccccc21,-1.4,-17.1,-18.9,-9.6,/,/,/,/,/
O=C(NNC(=O)c1cc(-c2ccccc2)nc2ccccc12)Nc1cccc(Cl)c1,10.2*,-1.5,-2.0,24.9*,i,18.8,7.0,31.1*,21.0*
CC(=O)Nc1ccc2nc(CN3CCC(CO)(CCc4ccccc4)CC3)ccc2c1,-21.2,-52.0,-81.2,-91.1,i,/,/,/,/
COc1ccc(S(=O)(=O)Nc2ccc(Nc3ccccc3)cc2)cc1,12.2*,6.6,-4.4,21.0*,i,7.3,1.4,12.9,11.1*
C[C@H](NC(=O)c1nc[nH]c1C(=O)N[C@@H](CCCCNC(=O)OC(C)(C)C)C(=O)OC(C)(C)C)c1ccccc1,11.6*,2.3,2.1,21.2*,i,6.0,1.9,28.5*,17.8*
CCOC(=O)c1csc(-c2ccc(OC)c(OC)c2)n1,-1.1,-1.9,-0.9,-1.2,/,/,/,/,/
OC(CNCC(c1ccc(Cl)cc1Cl)c1c[nH]c2ccccc12)c1ccccc1 (configuration not stated),12.2*,9.3,0.9,26.4*,i,13.0,4.2,36.9*,17.0*

# Screening results: PubChem BioAssay, several laboratories
